The list is not random: actives were taken first. Their share in the collection is about 21%.
DT40 TDP1 no CPT: qHTS for Inhibitors of human tyrosyl-DNA phosphodiesterase 1 (TDP1): qHTS in cells in absence of CPT; DT40 Tdp1-/- hTDP1 cells, no CPT, ATP luminescence, 48 h; Potency, µM (titrated, usually from 46.2 µM), for the others: at the top dose activity change, negative = growth inhibition, usual class: inhibitors; 420,000 compounds, 15% hits; note: potency is the fitted concentration of half-maximal effect; nearly all actives have a fitted effect of over 55% in size
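Growth kinetics read by CellTiter-Glo luminescence after ≥48 hr at 37 °C. Cells: DT40 Tdp1-/- stably carrying human TDP1, 400 per well, compound exposure in the absence of CPT (DMSO vehicle).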
TDP1 cell CPT: qHTS for Inhibitors of human tyrosyl-DNA phosphodiesterase 1 (TDP1): qHTS in cells in presence of CPT; chicken DT40 Tdp1-/-;hTDP1 cells + 20 nM CPT, ATP luminescence, 48 h; 420,000 compounds, 12% hits; Potency, µM (titrated, usually from 46.2 µM), for inactives: top-dose activity change, negative = growth inhibition, hits mostly inhibitors; note: potency is the fitted concentration of half-maximal effect; nearly all actives have a fitted effect of over 55% in size
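Chicken DT40 Tdp1-/- cells complemented with human TDP1, 400 cells/well, exposed to compounds plus 20 nM camptothecin for at least 48 h at 37 C; viability read as ATP content by CellTiter-Glo luminescence.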
VP16 counter: VP16 counterscreen qHTS for inhibitors of ROR gamma transcriptional activity; Drosophila S2 Gal4-VP16 UAS-luciferase, luminescence, 20 h; Potency, µM (series often up to 53.6 µM), inactives show at the highest dose activity, negative = inhibition, usual class: inhibitors; 310,000 compounds, 3.5% hits; AID 2546, 2010;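 note: Gal4-VP16 expression switched on by copper sulfate through the metallothionein promoter; potency is the fitted concentration of half-maximal effect; nearly all actives have a fitted effect of over 50% in size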
ELG1 repair inh: qHTS screen for small molecules that inhibit ELG1-dependent DNA repair in human embryonic kidney (HEK293T) cells expressing luciferase-tagged ELG1; HEK293T ELG1-luciferase reporter, luminescence, 16 h; DNA damage induced by 5-fluorouridine; Potency, µM (doses to about 46.1 µM), for the others: at the highest dose activity change, negative = inhibition, usual class: inhibitors; 330,000 compounds, 2.3% hits; note: potency is the fitted concentration of half-maximal effect; nearly all actives have a fitted effect of over 55% in size
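Quantitative HTS, concentration-response format. 2,000 cells/well co-treated with 5-fluorouridine and compound, 16 hr in 5% CO2 at 37 °C; ONE-Glo luminescence read after 30 min.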
RORg inh: qHTS for inhibitors of ROR gamma transcriptional activity. Nuclear receptor ROR-gamma (Mus musculus), P51450. 310,000 compounds, 5.4% hits. Potency, µM (series often up to 53.6 µM), without a hit: top-dose activity change, negative = inhibition, most hits filed as inhibitors. Drosophila S2 Gal4-RORgamma UAS-luciferase reporter, 20 h; note: potency is the fitted concentration of half-maximal effect; nearly all actives have a fitted effect of over 60% in size
Target sequence (P51450 whole entry, looked up, the tested form may be a part): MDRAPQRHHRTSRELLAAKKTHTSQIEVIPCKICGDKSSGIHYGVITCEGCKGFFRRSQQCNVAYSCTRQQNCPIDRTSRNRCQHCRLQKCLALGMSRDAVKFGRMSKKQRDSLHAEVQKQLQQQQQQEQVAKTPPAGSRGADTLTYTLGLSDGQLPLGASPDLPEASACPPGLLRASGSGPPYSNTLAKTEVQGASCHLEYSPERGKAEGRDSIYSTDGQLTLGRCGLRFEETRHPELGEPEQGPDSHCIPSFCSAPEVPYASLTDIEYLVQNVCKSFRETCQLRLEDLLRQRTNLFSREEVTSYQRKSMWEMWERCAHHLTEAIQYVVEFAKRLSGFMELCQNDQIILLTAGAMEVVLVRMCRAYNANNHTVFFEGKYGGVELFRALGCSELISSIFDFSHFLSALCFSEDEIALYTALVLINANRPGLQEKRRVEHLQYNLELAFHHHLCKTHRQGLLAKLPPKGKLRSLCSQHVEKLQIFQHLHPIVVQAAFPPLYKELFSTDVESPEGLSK
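Luciferase reporter read in Schneider cells carrying Gal4-RORγ (mouse) and UAS-Photinus luciferase; cells given compound 1 h before 700 uM copper sulfate induction, then incubated 20 h at ambient temperature.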
IL1B secr inh: qHTS for Inhibitors of Inflammasome Signaling: IL-1-beta AlphaLISA Primary Screen. activity change, % at 57.5 µM. 360,000 compounds, 4.7% hits. THP-1 LPS/ATP IL-1B secretion, AlphaLISA, 16 h; hits give low values; in the data active = activity change below about -50%; inconclusive = mostly about -30% to -49%
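THP-1 cells pretreated 1 hr with compounds (up to 57.5 uM final), then stimulated with LPS (250 ng/mL final) plus ATP (1.25 mM final); secreted IL-1B measured by AlphaLISA after 16 hr, decreased signal indicating inhibition.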
An asterisk follows results filed as active; i = inactive; ? = inconclusive; . = no result shown; [ ] = dose if it differs, or a comment. Unless noted, calls come from the whole dose curve; as a rule, active = well fitted curve in the direction sought with a large enough effect; inconclusive = small, poorly fitted or top-dose-only effect, or another doubt; inactive = no such curve, though single readings can be large; an effect the other way counts as inactive or inconclusive. % is set by controls: 0 for no effect and ±100 for the full control effect.

SMILES | DT40 TDP1 no CPT | TDP1 cell CPT | VP16 counter | ELG1 repair inh | RORg inh | IL1B secr inh
CC(C)NC(=O)N(C)C[C@H]1Oc2ccc(NC(=O)C3CCCCC3)cc2C(=O)N([C@H](C)CO)C[C@@H]1C | 1% | -12% | . | ? | . | -1
O=C(Nc1cccc(-c2ccc(N3CCCCC3)nn2)c1)c1ccc(Br)o1 | 12µM* | 21µM* | . | ? | . | 21
CCc1nc(C)cc2c1sc1ccccc12 | ? | -11% | 0% | ? | ? | .
CC(OC(=O)c1ccc(F)cc1)C(=O)Nc1nc(-c2cccc([N+](=O)[O-])c2)cs1 (stereo not drawn) | ? | ? | -7% | ? | 44% | ?
COC(=O)C1C(=O)c2c([nH]c(C(=O)OCC3CCCO3)c2C)CC1C (stereo not drawn) | -30% | 16µM* | -6% | ? | -18% | -11
CCNc1ncc2nc(-c3ccccc3)c(=O)n(CCc3ccccc3)c2n1 | -12% | 2% | 6% | . | 6% | .
Cc1cccc(NC(=O)/C=C/c2ccc([N+](=O)[O-])s2)c1 | 2.6µM* | 2.6µM* | 3.2µM* | ? | 6.3µM* | -97*
COc1ccc(Cn2c(C3CCCCC3)nc3c(c(=O)c4ccccc4n3C)c2=O)cc1 | 16µM* | ? | -4% | ? | -13% | 20
CCCN1CCN(S(=O)(=O)c2ccc3c(c2)CCC(=O)N3)CC1 | 0% | 10% | . | 16% | . | 7
N=c1c(S(=O)(=O)c2ccccc2)cc2c(=O)n3ccccc3nc2n1CCCN1CCOCC1 | -27% | 2% | -2% | 21% | -9% | -9
COc1cc(/C=C2/SC(=O)N(Cc3ccccc3)C2=O)ccc1OCc1ccncc1 | 12µM* | 16µM* | -5% | 10µM* | -6% | ?
COC(=O)CSc1[nH]c2ccccc2c1[N+](=O)[O-] | -29% | 18µM* | -6% | 12% | 7% | 5
Cc1ncc(CO)c2c1OC(C)(C)OC2 | 0% | 15% | -3% | 10% | 9% | -11
COc1ccc(-c2csc3ncnc(N4CCN(S(=O)(=O)c5ccc(C)c(C)c5)CC4)c23)cc1 | 18µM* | ? | . | ? | . | 84
COc1ccc(-n2nc(C(=O)N3CCN(c4cccc(C(F)(F)F)c4)CC3)c3c4ccccc4n(C)c3c2=O)cc1Cl | -12% | -8% | . | . | . | .
COc1c(OC)c2occc2c2oc(=O)ccc12 | -12% | -27% | 6% | . | -34% | .
CCCCOC(=O)c1ccc(NC(=O)c2nn(C)cc2Br)cc1 | -26% | -19% | 3.5µM* | 3% | 37% | ?
COc1ccc(C2=CN3CCCCC3CC2=O)cc1OC (stereo not drawn) | 8% | -5% | . | ? | . | -19
CC(C)[C@H](NC(=O)OCc1ccccc1)C(=O)OCC(=O)Nc1ccc(N2CCOCC2)cc1 | ? | ? | . | 12% | . | 19
COc1ccc(C(=O)C2CCCN(Cc3c(C)[nH]c4ccccc34)C2)c(OC)c1 (stereo not drawn) | . | . | -8% | -7% | -11% | .
O=C(c1cccc(Cl)c1)N1CCC(=O)N([C@H](COCc2ccccc2)Cc2ccccc2)CC1 | 18µM* | ? | . | . | . | ?
CCN(CC)CCNc1ccnc2cc(Cl)ccc12 | -22% | -21% | -5%[0.365 µM] | -11% | -10% | -56*
COC(=O)/C(=C\c1ccc(O)cc1)c1nc2ccccc2[nH]1 | ? | ? | 24% | ? | 8% | -6
COc1ccc(C(=O)NCCc2sc(-c3cccc(F)c3)nc2C)cc1 | 16µM* | 23µM* | . | . | . | .
CCOC(=O)C1(CCOc2ccccc2)CCN(Cc2ccncc2)CC1 | 26µM* | ? | 2% | -5% | 19% | -20
SMILES | DT40 TDP1 no CPT | TDP1 cell CPT | VP16 counter | ELG1 repair inh | RORg inh | IL1B secr inh
COc1ccc([C@@H]2CC(=O)c3c(O)cc(O[C@@H]4O[C@H](CO)[C@@H](O)[C@H](O)[C@H]4OC4O[C@@H](C)[C@H](O)[C@@H](O)[C@H]4O)cc3O2)cc1O (stereo partly drawn) | . | . | -1% | . | 0% | .
Fc1ccc(NC(=S)NC2CC3CCCC(C2)N3Cc2cccs2)cc1 (stereo not drawn) | -8% | 3% | ? | -6% | 10µM* | ?
CC(=O)c1ccc(NC(=O)c2cc3c(=O)oc4ccc(C)cc4c3s2)cc1 | -5% | 8% | . | . | . | .
O=C(NNC(=O)c1cccc2ccccc12)c1ccc(Br)cc1 | -22% | 0% | . | . | . | -7
CC(C)CC1C(=O)N(Cc2cn(CCC3OCCO3)nn2)CCS(=O)(=O)N1Cc1ccc(-c2ccc(Cl)c(Cl)c2)cc1 (stereo not drawn) | 5.2µM* | 8.2µM* | . | . | . | -26
O=C(c1cnccn1)N1CCC2(CC1)CN(Cc1nccs1)C2 | -19% | 3% | -10% | . | -7% | .
Cc1ccccc1Nc1c(-c2ccc(N3CCOCC3)cc2)nc2ncccn12 | ? | ? | 4%[10 µM] | -8% | 23% | -29
COc1ccc(N2CCN(Cc3nc4scc(-c5cccs5)c4c(=O)[nH]3)CC2)cc1 | ? | -8% | -1% | ? | ? | -69*
O=c1c(O)c(-c2ccc(O)c(O)c2)oc2c(OC3OC(CO)C(O)C(O)C3O)c(O)cc(O)c12 (stereo not drawn) | -26% | ? | -15% | . | 0% | .
CNC(=O)C1CCC(Cn2c(=O)c3sccc3n(CC(=O)Nc3cc(C)cc(C)c3)c2=O)CC1 (stereo not drawn) | 10µM* | ? | . | . | . | .
COCCCN1C(=O)c2[nH]nc(-c3ccccc3O)c2C1c1ccc(Cl)cc1 (stereo not drawn) | ? | 23µM* | -16% | ? | ? | -7
CCOC(=O)c1nnn2c1nc(N1CCCCC1)c1ccccc12 | ? | ? | 4% | ? | 14% | .
Cc1cc2nc(-c3ccccn3)c(-c3ccccn3)nc2cc1C | . | . | -24% | ? | ? | .
Cc1c(C(=O)Nc2nc3ccccc3[nH]2)oc2c(Cl)cccc12 | 16µM* | ? | 6.3µM* | ? | 10% | 51
Cc1cccc(N(C)c2nc3ccc(C)cc3n3cnnc23)c1 | 16µM* | ? | . | . | . | .
Cc1sc(NC(=S)NC(=O)c2ccco2)c(C(N)=O)c1C | 0% | 13% | 7% | ? | -4% | -3
